Screening data: PubChem BioAssay, National Center for Advancing Translational Sciences (NCATS)
This is a sample that favours compounds with a hit; in the whole collection about 19% have one here.
HT1080 IDH1KD tx – toxicity to HT-1080 IDH1 knockdown cells (counter line); Potency, µM (highest dose often 46.1 µM), without a hit: at the top dose activity, negative = toxicity, hits mostly cytotoxic; 2% of 360,000 active; AID 686971; HT-1080 IDH1 knockdown viability, ATP luminescence, 48 h;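 further: potency means the concentration at half of the fitted maximal effect; 0% = DMSO wells and -100% = cell-free medium wells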
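Luminescent ATP read-out (CellTiter-Glo, 10 min at room temperature) after 48 h compound exposure at 37 °C gave viability of IDH1-knockdown HT-1080 cells. Activity was normalised to DMSO and cell-free wells, then fitted as concentration-response curves.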
IL1B secr inh – inflammasome signaling inhibition, IL-1 beta readout; 4.7% of 360,000 active; THP-1 LPS/ATP IL-1B secretion, AlphaLISA, 16 h; hits give low values; AID 743279; activity change, % at 57.5 µM; in the data active means activity change below about -50%; inconclusive means mostly about -30% to -49%
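THP-1 cells pretreated 1 hr with compounds (up to 57.5 uM final), then stimulated with LPS (250 ng/mL final) plus ATP (1.25 mM final); secreted IL-1B measured by AlphaLISA after 16 hr, decreased signal indicating inhibition.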
HT1080NT lethal – kills 2HG-producing HT-1080-NT fibrosarcoma cells; HT-1080-NT fibrosarcoma viability, CellTiter-Glo ATP luminescence, 48 h; Potency, µM (top dose mostly 46.1 µM), for the others: top-dose activity, negative = less viability, hits mostly cytotoxic; 1.6% of 360,000 active;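 further: NT is the 2HG producing partner of a matched IDH1 knockdown line; potency means the concentration at half of the fitted maximal effect; 0% = DMSO-treated cells and -100% = media-only wells without cells; nearly all actives have a fitted effect of over 55% in size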
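Compounds were tested in concentration-response format on HT-1080-NT cells for 48 hours at 37 degrees C. Cell viability came from CellTiter-Glo luminescence; curves were classified by r2, response magnitude and activity.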
DT40 TDP1 CPT – DT40-hTDP1 cell growth loss with CPT. AID 686979. 12% of 420,000 active. chicken DT40 Tdp1-/-;hTDP1 cells + 20 nM CPT, ATP luminescence, 48 h. Potency, µM (titrated, usually from 46.2 µM), for the others: at the highest dose activity change, negative = growth inhibition, hits mostly inhibitors; further: potency means the concentration at half of the fitted maximal effect; nearly all actives have a fitted effect of over 55% in size
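Chicken DT40 Tdp1-/- cells stably complemented with human TDP1 were seeded at 400 cells/well in medium containing 20 nM camptothecin, exposed to pin-transferred compounds, and grown at 37 °C for at least 48 hr. Viability was read as ATP luminescence.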
DT40 TDP1 no CPT – qHTS for Inhibitors of human tyrosyl-DNA phosphodiesterase 1 (TDP1): qHTS in cells in absence of CPT. 15% of 420,000 active. Potency, µM (titrated, usually from 46.2 µM), inactives show at the top dose activity change, negative = growth inhibition, usual class: inhibitors. DT40 Tdp1-/- hTDP1 cells, no CPT, ATP luminescence, 48 h; further: potency means the concentration at half of the fitted maximal effect; nearly all actives have a fitted effect of over 55% in size
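Stably hTDP1-transfected Tdp1-null chicken DT40 cells were treated with library compounds minus camptothecin and grown for at least 48 hr at 37 °C, after which cellular ATP was quantified by luminescence.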
Numbers without * were called inactive; ? = inconclusive; / = not tested or not shown; [ ] = dose if it differs, or a comment. Unless noted, the call rests on the fitted dose curve; in most records, active means well fitted curve in the direction sought with a large enough effect; inconclusive means small, poorly fitted or top-dose-only effect, or another doubt; inactive means no such curve, though single readings can be large; an effect the other way counts as inactive or inconclusive. Unless noted, on the % scale 0 is the no-effect control and ±100 the full control effect.

SMILES	HT1080 IDH1KD tx	IL1B secr inh	HT1080NT lethal	DT40 TDP1 CPT	DT40 TDP1 no CPT
Cc1c(NC(=O)/C=C/c2cn(-c3ccccc3)nc2-c2ccc(F)cc2)c(=O)n(-c2ccccc2)n1C	0%	-7	-6%	15µM*	?
Cn1c(=O)c2c(nc(-c3ccccc3)n2C)n(Cc2ccccc2)c1=O	20%	4	18%	16µM*	21µM*
COc1ccc(S(=O)(=O)N2CCCC2CNC(=O)C(=O)NCc2ccccc2)cc1 (centres undefined)	-12%	2	-20%	?	?
COc1ccc(OC)c(C(C)NC(=O)C(C)n2cc([N+](=O)[O-])cn2)c1 (centres undefined)	8%	1	2%	-12%	4%
N#CC(c1nc2ccccc2nc1N1CCOCC1)S(=O)(=O)c1ccccc1 (centres undefined)	1%	/	-6%	-7%	29µM*
OCCNc1c2ccccc2nc2ccccc12	23µM*	-8	23µM*	13µM*	10µM*
CCN(CC)c1ccc(NC(=O)c2ccccc2F)cc1S(=O)(=O)Nc1ccccc1OC	-8%	-5	3%	?	?
CCOC(=O)c1c(C)[nH]c(C(=O)Nc2cc(OCC)c(N3CCOCC3)cc2OCC)c1C	0%	1	-3%	?	?
CCOC(=O)C1=C(CN2CCCCC2)NC(=O)NC1c1ccc(C)cc1 (centres undefined)	/	/	/	-14%	-12%
O=c1oc2ccc(Cl)cc2nc1/C=C(\O)c1ccco1	-20%	-4	-18%	?	18µM*
Cc1c(F)cccc1NC(=O)CCCCCC1NC(=O)NC1C (centres undefined)	2%	-97*	5%	1%	-19%
CCn1c(=O)c(C(=O)NCc2ccc(Cl)cc2)c(O)c2ccccc21	8%	20	2%	21µM*	?
CN(C(=O)c1ccnn1C)C1CCCN(Cc2ccccc2F)C1 (centres undefined)	0%	22	3%	-8%	6%
Cc1c(NC(=O)c2ccc(Br)o2)cccc1-c1nc2ccccc2o1	/	/	/	26µM*	23µM*
CCN(CC)C(=O)C1CCCN(C(=O)c2ccc3nc(-c4cccc(OC)c4)oc3c2)C1 (centres undefined)	-2%	-7	1%	23µM*	12µM*
Cc1[nH]c2ccccc2c1C(=O)C(=O)N1CC(C)OC(C)C1 (centres undefined)	2%	-3	9%	-1%	-8%
COc1ccc(CN(C(=O)CSc2nnc(-c3ccccc3F)o2)c2ccc(F)cc2)cc1	-1%	11	-22%	18µM*	13µM*
CCNc1ncc2nc(-c3ccccc3)c(=O)n(CCOC)c2n1	/	/	/	-10%	-15%
COc1ccc(C(=O)/C=C/c2ccccc2C(F)(F)F)cc1	?	-73*	?	29µM*	23µM*
COc1ccc(-c2cn3nc(N4CCCC(C(=O)Nc5ccc(Cl)cc5C)C4)sc3n2)cc1 (centres undefined)	/	/	/	?	-17%
Cc1ncc2c(c1CNC(=O)c1ccc3c(c1)OCO3)CCN(C(=O)/C=C/c1ccc(Cl)cc1)C2	/	/	/	-9%[9.04 µM]	-27%
COc1cccc(/C=N/NC(=O)COc2cccc3cccnc23)c1O	18µM*	120	-21%	7.3µM*	4.1µM*
CCN(c1ccccc1)c1ncnc2c1cnn2-c1ccc(C)cc1C	/	/	/	9.2µM*	9.2µM*
CC(=O)OCc1ccc(C2=CC(=O)CC(C)(C)C2=O)cc1	7%	4	7%	15%	-17%
Cc1cccc(/C=N/Nc2cc(N3CCOCC3)nc(N3CCOCC3)n2)c1	?	-78*	?	3.3µM*	16µM*
SMILES	HT1080 IDH1KD tx	IL1B secr inh	HT1080NT lethal	DT40 TDP1 CPT	DT40 TDP1 no CPT
Cc1ccc(-n2c(C)nc3c(cnn3-c3ccccc3Cl)c2=O)cc1C	-1%	12	17%	-9%	-27%
Cc1ccc2nc(C(C)(C)C)c(Cc3ccccc3C(F)(F)F)n2c1	?	-9	?	16µM*	15µM*
Oc1ccc(C=NN=Cc2ccco2)c(O)c1	0%	7	-1%	-3%	-5%
Cc1ccc(C(=O)NCCc2c[nH]c3ccccc23)c(C)c1	3%	-10	-15%	-7%	-44%
CCOC(=O)CSC1=N/C(=C\c2ccc(OC)c(OC)c2)C(=O)N1C	-2%	-19	1%	26µM*	?
CCc1cc2c(=O)c(-c3nc4ccccc4n3C)c(C(C)C)oc2c(CN2CCN(C)CC2)c1O	-6%	-8	-12%	7.3µM*	12µM*
O=C(NC(c1ccc(F)cc1)c1ccc2ccccc2n1)C1CCN(Cc2cccc(C(F)(F)F)c2)CC1 (centres undefined)	5.8µM*	-89*	6.5µM*	2.9µM*	5.2µM*
CCNc1ncc2nc(-c3ccc(OC)cc3)c(=O)n(C)c2n1	/	/	/	?	-6%
Cn1c(=O)c2c3c(sc2n2c(SCC(N)=O)nnc12)CC(C(C)(C)C)CC3 (centres undefined)	?	-1	?	23µM*	?
CC(=O)N1CCc2cc(S(=O)(=O)CCC(=O)N3CCN(c4ccccc4F)CC3)ccc21	-4%	16	-1%	?	1%
Nc1nonc1-n1nnc(C(=O)N/N=C/c2cccnc2)c1CSC1=NCCS1	?	/	?	-4%	?
Cc1ccc2nc(/N=C(\N)NC(=O)N3c4ccccc4Sc4ccccc43)nc(C)c2c1	-2%	5	4%	?	9.2µM*
COc1ccccc1CNC(=O)CSc1nnc(C)c2c(C)n(-c3ccccc3)nc12	/	/	/	21µM*	23µM*
COc1ccc2oc(C(=O)OCC(=O)N3CCCC3=O)c(C)c2c1	0%	10	2%	-13%	-15%
COc1ccc(CCNc2oc(-c3cccc4ccccc34)nc2P(=O)(OC)OC)cc1OC	0%	-15	-1%	?	15µM*
Cc1ccc(NC(=S)NC(=O)c2ccc(-c3ccc(Cl)cc3)o2)c(O)c1	?	0	?	21µM*	21µM*
CCOC(=O)c1[nH]c(C)c(C(=O)OCC)c1C	10%	-24	7%	1%	0%
Cn1c(NCc2cccnc2)nc2cc(-c3cccc(C(=O)NCCO)c3)sc2c1=O	-14%	?	-13%	9.2µM*	-23%
N#Cc1cccc(N=c2ssnc2Cl)c1	16%	-9	2%	3.3µM*	6.5µM*
